# The list is not random: actives were taken first. Their share in the collection is about 3.8%.
# HepG2 viability: qHTS for Inhibitors of TGF-b: Cytotox Counterscreen. HepG2 CAGA-GFP viability, ATP luminescence, 18 h. hit rate 0.76% among 410,000. Potency, µM (titrated, usually from 46.1 µM), usual class: cytotoxic
#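 HepG2 CAGA-GFP cells (1000/well, DMEM with 1% FBS) received compound, then TGF-beta at 500 pg/mL final, and were incubated 18 hours at 37 degrees C. Viability was read by CellTiter-Glo luminescence. Media-only wells were set as complete cell-killing and DMSO as no toxicity.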
# ATXN viability: Viability Counterscreen for Primary qHTS for Inhibitors of ATXN expression | S2 cells (HEK-293 line with an ATXN2-luciferase reporter) viability, CellTiter-Fluor protease fluorescence, 24 h | Potency, µM (doses to about 56.7 µM), actives largely listed as cytotoxic | hit rate 0.49% among 400,000 | AID 651635, 2014; note: nearly all actives have a fitted effect of over 40% in size
# A549 tox: Nrf2 qHTS screen for inhibitors: counterscreen for cytotoxicity; A549 ARE-Fluc cells, CellTiter-Fluor viability, 18-24 h; Potency, µM (top dose mostly 46 µM), hits mostly inhibitors; hit rate 0.16% among 390,000; AID 504648, 2011
#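 A549 ARE-Fluc cells in 5% FBS OPTI-MEM, 5000 cells/well, rested 2 h then exposed to compounds in concentration-response for 18-24 h at 37 °C. Viability by CellTiter-Fluor fluorescence (Ex 405/Em 525) after 30 min; luciferase luminescence (BugLite, 15 min, RT) read afterwards.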
# ATXN2 expr inh: Primary qHTS for Inhibitors of ATXN expression. HEK-293 ATXN2-luciferase reporter, luminescence, 24 h. Potency, µM (top dose mostly 57 µM), hits mostly inhibitors. hit rate 0.72% among 360,000; note: nearly all actives have a fitted effect of over 55% in size
#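 qHTS (up to 57 uM final) was run with 24 h compound exposure of reporter cells at 37 °C. Each well was multiplexed: SteadyGlo luminescence measured ATXN2-luciferase expression after a fluorogenic Gly-Phe-AFC viability readout (25 uM final).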
# Nrf2 block: Nrf2 qHTS screen for inhibitors; Potency, µM (highest dose often 46 µM), most hits filed as inhibitors; A549 ARE-Fluc reporter, luciferase luminescence, 18-24 h; hit rate 2.1% among 360,000; note: nearly all actives have a fitted effect of over 60% in size
#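 Concentration-response testing used A549 ARE_Fluc cells at 5000 cells/well. Following an 18-24 h compound incubation, viability was read by fluorescence (Ex 405/Em 525) and luciferase output by luminescence.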
# TGFb inhibitor: qHTS for Inhibitors of TGF-b. HepG2 CAGA-GFP TGF-b/SMAD3 reporter, GFP fluorescence, 18 h; TGF-beta stimulated, 500 pg/mL final. hit rate 1.2% among 410,000. Potency, µM (top dose mostly 46.1 µM), usual class: inhibitors; note: nearly all actives have a fitted effect of over 65% in size
#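 HEPG2 CAGA-GFP reporter cells (1000/well, DMEM with 1% FBS) received compounds, then recombinant TGF-beta at 500 pg/mL final for 18 hours at 37 degrees C. Per-cell GFP summed per well was normalised to unstimulated and stimulated DMSO controls before curve fitting.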
# A number is an active result; . = inactive; ? = inconclusive; / = not tested or not shown; [ ] = remark or other dose. Calls come from the whole dose curve; as a rule, active = well fitted curve in the direction sought with a large enough effect; inconclusive = small, poorly fitted or top-dose-only effect, or another doubt; inactive = no such curve, though single readings can be large; an effect the other way counts as inactive or inconclusive.
SMILES,HepG2 viability,ATXN viability,A549 tox,ATXN2 expr inh,Nrf2 block,TGFb inhibitor
O=C1C=C(c2ccccc2)C[C@H](c2cccs2)[C@H]1n1nnc([N+](=O)[O-])n1,.,28.2µM,.,?,?,.
O=C(Nc1ccccc1)Nc1csc2ccccc12,17.8µM,.,.,.,?,?
c1ccc(C[n+]2ccc3ccccc3c2)cc1,.,.,.,.,?,.
C[C@@H](C(=O)NC1CCN(Cc2ccccc2)CC1)N1C(=O)N2CCc3c([nH]c4ccccc34)[C@@]2(C)C1=O,.,.,.,.,.,?
O=C(c1ccc(CS(=O)c2ccc(F)cc2)o1)N1CCN(C2CCCCC2)CC1 (centres undefined),.,.,.,.,.,.
CC(C)N(C(=O)CSc1nc(Cc2ccccc2)nc2ccccc12)C(C)C,.,.,.,.,18µM,?
CN(CC(O)CON=C1c2ccccc2-c2ccccc21)S(=O)(=O)c1ccc(Br)cc1 (centres undefined),.,.,?,?,20.6µM,?
CC(C)N(C(=O)[C@H]1C[C@H](CC(=O)NCc2ccco2)C(=O)N2CCc3c([nH]c4cc(-c5ccco5)ccc34)[C@]12C)C(C)C,.,.,.,?,15µM,?
COc1ccc(NC(=O)CC2C(=O)Nc3ccccc3N2CC(=O)N2CCCC2)cc1 (centres undefined),.,.,.,.,.,.
COc1cc2c(cc1OC)C(c1cc(-c3cc(Cl)ccc3Cl)oc1C)=NCC2,.,/,/,/,/,.
Cc1ccc(OCCN2CCN(C(=O)CCC(=O)Nc3nnc(CC(C)C)s3)CC2)cc1,.,.,.,.,10µM,11µM
COc1ccc(-c2nc(NC(=O)Cn3cnnn3)sc2C)cc1,.,.,.,.,.,.
COc1cccc(OCC(=O)Nc2ccccc2NC(C)=O)c1,.,?,.,.,.,.
CCOc1ccccc1CN1CCc2nc(Nc3ccc4c(c3)OCCO4)ncc2C1,.,?,.,.,/,.
O=C(Nc1ccc(NC(=O)c2ccco2)cc1)c1ccco1,.,.,.,.,.,.
COc1cc2nc(CN3CCN(S(=O)(=O)c4ccc(Cl)cc4)CC3)[nH]c(=O)c2cc1OC,.,.,.,.[11.3 µM],23µM,.
CN(C)CCN(C)Cc1ccccc1Sc1cccc2ccccc12,.,20µM,.,25µM,.,?
COc1cccc(OCC(=O)Nc2cc(Cl)ccc2Oc2ccccc2)c1,.,?,.,28µM,.,.
N#Cc1c(N)nc(SCc2ccncc2)c(C#N)c1-c1cccs1,.,?,.,?,23µM,?
CCCCOc1ccccc1C1CC(=O)Nc2ccc3ccccc3c21 (centres undefined),11.2µM,/,.,/,?,?
COc1ccc(-c2nnc3n2N=C(c2c(OC)cccc2OC)CS3)cc1OC,/,/,.,/,.,/
Cc1ccc(NC(=O)CSc2ccccc2)cc1S(=O)(=O)N1CCOCC1,.,.,.,.,.,.
COc1cc(-c2ccc3sc(-c4ccsc4)c(C#CCO)c3c2)cc(OC)c1OC,.,?,.,25.1µM,?,15.8µM
CC(C)(C)c1ccc(-n2nc(C#N)c(Cl)cc2=O)cc1,6.3µM,/,?,?,?,7.1µM
CC(C)(C)OC(=O)N(CCc1ccccc1)Cc1ccccc1OCc1cccc(NC(=O)C2CC2)c1,.,.,.,.,21µM,.
SMILES,HepG2 viability,ATXN viability,A549 tox,ATXN2 expr inh,Nrf2 block,TGFb inhibitor
COc1cccc(NC(=O)/C=C/c2ccc(S(=O)(=O)N3CCOCC3)cc2)c1,.,.,.,22µM,?,.
CC(C)(C)C(=O)Nc1ccc(N2CCN(c3ccc(C(F)(F)F)cn3)CC2)nc1,.,.,.,.,?,.
Cc1cc(-n2c(C)cc(C(=O)CSc3nc(N)cc(=O)[nH]3)c2C)no1,.,.,.,.,?,.
COc1ccc(Nc2cc(C(=O)NCCCN3CCOCC3)c3ccccc3n2)cc1,.,.,.,.,.,.
O=C(O)c1nc(-c2ccccc2)c(C(=O)NC2CC2)[nH]1,.,.,/,.,/,.
CCc1ccc(-c2nc(CN3CCC(C(=O)NCc4ccccc4OC)CC3)c(C)o2)cc1,14µM,/,?,/,.,?
CCOC(=O)C1CCN(C(=O)C2CCN(c3nnc(C)c4c(C)n(-c5ccccc5)nc34)CC2)CC1,.,/,.,/,.,.
CCCN1C(=O)c2ccc(C(=O)NCc3ccco3)cc2C1=O,.,.,.,.,.,.
CC1(C)N=C(N)N=C(N)N1c1ccc(Cl)cc1,/,.,/,/,/,/
CC(C)Sc1nc2c(cnn2-c2ccccc2)c(=O)[nH]1,.,.,.,.,.,.
NC(=O)Nc1cc(-c2ccc(CN3CCOCC3)cc2)sc1C(N)=O,/,/,/,.,/,/
CCOC(=O)N1CCC(NC(=O)c2ccc3c(c2)N(C)C(=O)/C(=C/c2cccc(OC)c2)S3)CC1,.,.,.,.,16µM,.
Nc1nc(-c2ccc(NC(=O)c3ccco3)cc2)cs1,.,.,.,16µM,?,.
C/C(=N\NC(=O)C(c1ccccc1)c1ccccc1)c1ccccn1,.,6.31µM,?,3.55µM,11.6µM,?
Cc1sc(-n2c(C)cc(/C=C3\SC(=S)NC3=O)c2C)c(C#N)c1C,.,?,21µM,.,?,?
CC(C)c1ccc2oc(-c3ccc(Cl)c(NC(=O)c4cccs4)c3)nc2c1,.,.,.,.,?,.
COc1ccc(CNC(=O)CCC2N=C3c4ccccc4N=C(SCc4ccc(F)cc4)N3C2=O)cc1 (centres undefined),.,?,.,.,/,?
O=C(NC(=S)Nc1ccc(S(=O)(=O)Nc2nccs2)cc1)c1cccnc1,.,.,.,.,.,.
CC(C)C[C@H](NC(=O)c1[nH]cnc1C(=O)N[C@@H](Cc1ccccc1)C(=O)OC(C)(C)C)C(=O)OCc1ccccc1,.,?,?,.,?,?
CN1CCCN(C(=O)c2cccc(-c3ccc(C=C4C(=O)Nc5ccc(Cl)cc54)o3)c2)CC1,/,/,/,7.69µM,/,/
CCC(=O)Nc1ccc(N2CCCCC2)c(C(=O)Nc2ccc(OC)cc2)c1,.,.,.,.,18µM,.
